The whole screen tested about 5,500 compounds, of which about 2,000 (36%) were called active. Inconclusive results (about 18%) are left out. Cut-off read from the data, not from the text of the source: active = normalized growth mostly below about 0.91 (no sharp cut-off); inconclusive = no clear call, values can overlap the other calls; inactive = mostly above about 0.92. This is one part of the list.
Experiment: chemical genetic growth profiling, strain panel (AID 1159580);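 note: tested at 20 µM; growth read once vehicle control cultures reached saturation at 30 °C; 1 = growth at the plate median or of vehicle wells; lower values mean less growth of the strain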
Details: S. cerevisiae deletion strains, growth OD
[1] = locus YHR030C, strain SLT2, stronger effect = lower value
[2] = locus YHR079C, strain IRE1, stronger effect = lower value
[3] = locus YJL095W, strain BCK1, stronger effect = lower value
[4] = locus YJR066W, strain TOR1, stronger effect = lower value
[5] = locus YLR113W, strain HOG1, stronger effect = lower value
[6] = locus YNL183C, strain NPR1, stronger effect = lower value
[7] = locus YOR231W, strain MKK1, stronger effect = lower value
[8] = locus YPL256C, strain CLN2, stronger effect = lower value

Measured: normalized growth

CCC(C)COC(=O)/C=C/c1ccc(N=Cc2ccc(OC)cc2)cc1 (stereo unspecified)
active: [1] 0.531 | [3] 0.474 | locus YJR066W, strain TOR1 (second series), stronger effect = lower value 0.241 | [5] 0.696 | [8] 0.798
inactive: locus YAR019C, strain CDC15, stronger effect = lower value 0.961 | locus YBL105C, strain PKC1, stronger effect = lower value 0.968 | locus YBR135W, strain CKS1, stronger effect = lower value 0.969 | locus YBR136W, strain MEC1, stronger effect = lower value 0.969 | locus YBR160W, strain CDC28, stronger effect = lower value 0.978 | locus YDL017W, strain CDC7, stronger effect = lower value 0.98 | locus YDL028C, strain MPS1, stronger effect = lower value 0.984 | locus YDL101C, strain DUN1, stronger effect = lower value 0.948 | locus YDL108W, strain KIN28, stronger effect = lower value 0.965 | locus YDL132W, strain cdc53, stronger effect = lower value 0.958 | locus YDL214C, strain PRR2, stronger effect = lower value 0.845 | locus YDR052C, strain DBF4, stronger effect = lower value 0.969 | locus YDR054C, strain cdc34, stronger effect = lower value 0.964 | locus YDR226W, strain ADK1, stronger effect = lower value 0.955 | locus YDR477W, strain SNF1, stronger effect = lower value 0.842 | locus YER123W, strain YCK3, stronger effect = lower value 0.743 | locus YER133W, strain GLC7, stronger effect = lower value 0.804 | locus YFL009W, strain cdc4, stronger effect = lower value 0.972 | locus YFL029C, strain CAK1, stronger effect = lower value 0.962 | locus YFR003C, strain YPI1, stronger effect = lower value 0.968 | locus YFR019W, strain FAB1, stronger effect = lower value 0.843 | locus YFR028C, strain CDC14, stronger effect = lower value 0.952 | locus YGR040W, strain KSS1, stronger effect = lower value 0.811 | locus YGR052W, strain FMP48, stronger effect = lower value 0.779 | locus YGR092W, strain DBF2, stronger effect = lower value 0.646 | [2] 0.814 | locus YHR082C, strain KSP1, stronger effect = lower value 0.852 | locus YHR205W, strain SCH9, stronger effect = lower value 0.662 | locus YIL147C, strain SLN1, stronger effect = lower value 0.965 | locus YJL128C, strain PBS2, stronger effect = lower value 0.921 | locus YJL157C, strain FAR1, stronger effect = lower value 0.864 | locus YJR016C, strain ILV3, stronger effect = lower value 0.963 | [4] 0.794 | locus YKL048C, strain ELM1, stronger effect = lower value 0.805 | locus YKL067W, strain YNK1, stronger effect = lower value 0.873 | locus YKL101W, strain HSL1, stronger effect = lower value 0.831 | locus YKL193C, strain SDS22, stronger effect = lower value 0.962 | locus YKL203C, strain TOR2, stronger effect = lower value 0.826 | locus YLR133W, strain CKI1, stronger effect = lower value 0.825 | locus YLR403W, strain SFP1, stronger effect = lower value 0.742 | locus YML070W, strain DAK1, stronger effect = lower value 0.814 | locus YMR001C, strain CDC5, stronger effect = lower value 0.964 | locus YMR205C, strain PFK2 (second series), stronger effect = lower value 0.861 | locus YMR277W, strain FCP1, stronger effect = lower value 0.966 | locus YNL006W, strain LST8, stronger effect = lower value 0.972 | locus YNL020C, strain ARK1, stronger effect = lower value 0.836 | locus YNL161W, strain CBK1, stronger effect = lower value 0.97 | [6] 0.795 | locus YNL207W, strain RIO2, stronger effect = lower value 0.947 | locus YNL222W, strain SSU72, stronger effect = lower value 0.972 | locus YNL307C, strain MCK1 (second series), stronger effect = lower value 0.783 | locus YOL078W, strain AVO1, stronger effect = lower value 0.958 | locus YOL136C, strain PFK27, stronger effect = lower value 0.755 | locus YOR061W, strain CKA2, stronger effect = lower value 0.803 | locus YOR119C, strain RIO1, stronger effect = lower value 0.816 | [7] 0.785 | locus YOR329C, strain SCD5, stronger effect = lower value 0.975 | locus YPL031C, strain PHO85, stronger effect = lower value 0.819 | locus YPL153C, strain RAD53, stronger effect = lower value 0.83 | locus YPL204W, strain HRR25, stronger effect = lower value 0.719 | locus YPL209C, strain IPL1, stronger effect = lower value 0.959 | locus YPR025C, strain CCL1, stronger effect = lower value 0.968 | locus YPR106W, strain ISR1, stronger effect = lower value 0.951 | locus YPR111W, strain DBF20, stronger effect = lower value 0.944 | strain NNK1, stronger effect = lower value 0.941 | strain TSCII, stronger effect = lower value 0.95

CC(C)(O)[C@@H]1CC[C@](C)([C@H]2[C@@H](O)C[C@@]3(C)C4C[C@H](O[C@@H]5O[C@H](CO)[C@@H](O)[C@H](O)[C@H]5O)C5C(C)(C)[C@@H](O[C@@H]6OC[C@@H](O)[C@H](O)[C@H]6O)CC[C@@]56C[C@@]46CC[C@]23C)O1 (stereo partly specified)
inactive: locus YAL021C, strain ccr4, stronger effect = lower value 0.988 | locus YAL026C, strain drs2, stronger effect = lower value 0.986 | locus YAL030W, strain snc1, stronger effect = lower value 0.99 | locus YBL061C, strain skt5, stronger effect = lower value 0.999 | locus YBR009C, strain hhf1, stronger effect = lower value 1.01 | locus YBR023C, strain chs3, stronger effect = lower value 0.998 | locus YBR171W, strain sec66, stronger effect = lower value 0.989 | locus YBR231C, strain swc5, stronger effect = lower value 1 | locus YBR279W, strain paf1, stronger effect = lower value 0.991 | locus YCL011C, strain gbp2, stronger effect = lower value 0.995 | locus YCL016C, strain dcc1, stronger effect = lower value 1 | locus YCL061C, strain MRC1, stronger effect = lower value 1 | locus YCL069W, strain vba3, stronger effect = lower value 0.981 | locus YCR088W, strain abp1, stronger effect = lower value 0.986 | locus YDL005C, strain med2, stronger effect = lower value 0.977 | locus YDL040C, strain nat1, stronger effect = lower value 0.985 | locus YDR001C, strain nth1, stronger effect = lower value 0.991 | locus YDR069C, strain doa4, stronger effect = lower value 0.975 | locus YDR137W, strain rgp1, stronger effect = lower value 1.04 | locus YDR159W, strain sac3, stronger effect = lower value 0.966 | locus YDR195W, strain ref2 0.931 | locus YDR297W, strain sur2, stronger effect = lower value 1 | locus YDR334W, strain swr1, stronger effect = lower value 0.959 | locus YDR335W, strain msn5, stronger effect = lower value 0.986 | locus YDR392W, strain spt3, stronger effect = lower value 0.997 | locus YEL003W, strain gim4, stronger effect = lower value 0.991 | locus YEL037C, strain rad23, stronger effect = lower value 0.974 | locus YEL061C, strain CIN8 (second series), stronger effect = lower value 0.985 | locus YER015W, strain faa2, stronger effect = lower value 0.998 | locus YER016W, strain bim1, stronger effect = lower value 1 | locus YER111C, strain swi4, stronger effect = lower value 0.979 | locus YER155C, strain BEM2 (second series), stronger effect = lower value 1 | locus YFR010W, strain ubp6, stronger effect = lower value 0.989 | locus YGL167C, strain pmr1, stronger effect = lower value 0.979 | locus YGL173C, strain kem1, stronger effect = lower value 0.99 | locus YGL227W, strain vid30, stronger effect = lower value 0.999 | locus YGL240W, strain doc1, stronger effect = lower value 1 | locus YGL253W, strain hxk2, stronger effect = lower value 0.988 | locus YHR013C, strain ard1, stronger effect = lower value 0.976 | locus YHR027C, strain rpn1, stronger effect = lower value 0.998 | [1] 0.954 | [2] 0.96 | locus YHR142W, strain chs7, stronger effect = lower value 0.978 | locus YJL092W, strain hpr5, stronger effect = lower value 0.995 | locus YJL095W, strain BCK1 (second series), stronger effect = lower value 0.981 | [3] 1.05 | locus YJL115W, strain asf1, stronger effect = lower value 0.978 | locus YJL129C, strain trk1, stronger effect = lower value 0.989 | locus YJL154C, strain vps35, stronger effect = lower value 0.972 | locus YJL164C, strain tpk1, stronger effect = lower value 1 | locus YJL166W, strain qcr8, stronger effect = lower value 0.987 | locus YJL187C, strain SWE1, stronger effect = lower value 0.993 | [4] 0.92 | locus YKL160W, strain elf1, stronger effect = lower value 0.996 | locus YKR026C, strain gcn3, stronger effect = lower value 0.992 | locus YKR091W, strain srl3, stronger effect = lower value 0.993 | locus YLL001W, strain dnm1, stronger effect = lower value 1 | locus YLL026W, stronger effect = lower value 1 | locus YLL041C, strain sdh2, stronger effect = lower value 0.98 | locus YLR027C, strain aat2, stronger effect = lower value 1.02 | [5] 1.1 | locus YLR221C, strain rsa3, stronger effect = lower value 1 | locus YLR258W, strain gsy2, stronger effect = lower value 0.979 | locus YLR262C, strain YPT6 (second series), stronger effect = lower value 0.998 | locus YLR320W, strain mms22, stronger effect = lower value 0.996 | locus YLR342W, strain FKS1, stronger effect = lower value 1 | locus YLR357W, strain rsc2, stronger effect = lower value 0.967 | locus YLR370C, strain arc18, stronger effect = lower value 0.986 | locus YLR384C, strain iki3, stronger effect = lower value 1 | locus YML120C, strain ndi1, stronger effect = lower value 0.98 | locus YMR058W, strain fet3, stronger effect = lower value 0.994 | locus YMR125W, strain sto1, stronger effect = lower value 0.984 | locus YMR129W, stronger effect = lower value 0.995 | locus YMR205C, strain PFK2, stronger effect = lower value 0.976 | locus YMR231W, strain pep5, stronger effect = lower value 0.991 | locus YNL071W, strain lat1, stronger effect = lower value 0.972 | [6] 0.985 | locus YNL209W, strain ssb2, stronger effect = lower value 0.987 | locus YNL248C, strain rpa49, stronger effect = lower value 0.981 | locus YNL322C, strain KRE1 (second series), stronger effect = lower value 0.989 | locus YNR049C, strain mso1, stronger effect = lower value 0.994 | locus YOR001W, strain rrp6, stronger effect = lower value 0.972 | locus YOR070C, strain gyp1, stronger effect = lower value 1 | locus YOR080W, strain dia2, stronger effect = lower value 0.987 | locus YOR083W, strain WHI5, stronger effect = lower value 1 | locus YOR106W, strain vam3, stronger effect = lower value 0.99 | [7] 0.95 | locus YOR265W, strain rbl2, stronger effect = lower value 0.993 | locus YOR270C, strain vph1, stronger effect = lower value 0.793 | locus YOR290C, strain snf2, stronger effect = lower value 1.01 | locus YPL051W, strain arl3, stronger effect = lower value 1.01 | locus YPL078C, strain atp4, stronger effect = lower value 0.975 | locus YPL106C, strain sse1, stronger effect = lower value 0.975 | locus YPL240C, strain hsp82, stronger effect = lower value 0.989 | [8] 0.974
